Reference: PubChem BioAssay (Tox21)
Records with an inconclusive call do not appear. Activity calls are given as the source filed them. Unless noted, calls follow the shape of the dose curve; as a rule, active = well fitted curve in the direction sought with a large enough effect in the repeat runs; inconclusive = weak or mixed curves; inactive = no such curve, though single readings can be large; an effect the other way counts as inactive or inconclusive.

Experiments:
[1] = qHTS assay to identify small molecule antagonists of the estrogen receptor alpha (ER-alpha) signaling pathway using the BG1 cell line in the presence of 0.1 nM 17-beta-estradiol - cell viability counter screen (AID 1259241); also: nearly all actives have a fitted effect of over 40% in size
Procedure, shortened: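 Cells were plated and left 24 hr, compounds in DMSO were pinned in, 17beta-estradiol was added to 0.1 nM final, and after 22 hr CellTiter-Fluor reagent was added for 30 min before fluorescence was read.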

[2] = qHTS assay to identify small molecule antagonists of the androgen receptor (AR) signaling pathway using the MDA cell line in the presence of 0.5 nM R1881 - cell viability counter screen (AID 1259242); also: nearly all actives have a fitted effect of over 45% in size
Procedure, shortened: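 MDA-kb2 cells (MMTV-luciferase, AR/GR responsive) were treated with compounds plus 0.5 nM R1881 (final) for 16 hr at 37C, 0% CO2. Viability was then read in the same wells as live-cell protease fluorescence (CellTiter-Fluor, 30 min).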

[3] = qHTS assay to identify small molecule HDAC inhibitors (AID 1259364); also: top concentration of the series differs between compounds; nearly all actives have a fitted effect of over 45% in size
Procedure, shortened: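 Wild-type HCT-116 cells, plated overnight at 37 C, exposed to compounds 2 hr at 37 C; luminogenic HDAC-Glo substrate then added 30 min at room temperature. Luminescence reports relative endogenous class I/II HDAC activity.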

[4] = qHTS assay to identify small molecule HDAC inhibitors - cell viability counter screen (AID 1259365); also: series mostly up to about 92 µM; nearly all actives have a fitted effect of over 50% in size
Procedure, shortened: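 Counter screen in wild-type HCT-116 cells: compounds dissolved in DMSO are pin-transferred onto overnight-plated cells and left 2hr at 37C. ATP-based CellTiter-Glo luminescence then measures viable cells.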

[5] = qHTS assay to identify small molecule agonists of the sonic hedgehog signaling (Shh) pathway - cell viability counter screen (AID 1259366); also: nearly all actives have a fitted effect of over 50% in size
Procedure, shortened: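 Cells are plated at 2,000 per well and left 4hr at 37C, 5% CO2 before compound addition. After 23hr of treatment, CellTiter-Fluor reagent is added for 1hr at 37C and fluorescence is measured.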

[6] = qHTS assay to identify small molecule antagonists of the sonic hedgehog signaling (Shh) pathway - cell viability counter screen (AID 1259367); also: nearly all actives have a fitted effect of over 55% in size
Procedure, shortened: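 NIH/3T3-derived Gli1-Luc reporter cells (2,000 per well) rested 4 hr at 37 C, then received DMSO compounds plus conditioned medium. After 23 hr of treatment, CellTiter-Fluor was added for 1 hr at 37C and fluorescence read.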

[7] = qHTS assay to identify small molecule agonists of the androgen receptor (AR) signaling pathway in the presence of an antagonist - cell viability counter screen (AID 1259379);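 also: MDA-kb2 human breast cancer cells carrying an MMTV luciferase reporter; series mostly up to about 92 µM; nearly all actives have a fitted effect of over 25% in size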
Procedure, shortened: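 MDA-kb2 cells (MMTV-luciferase, AR/GR), 3,000/well, 5 h attachment, then 3.0 µM nilutamide (final) and compounds at 15 concentrations. Viability by CellTiter-Fluor fluorescence after 16 h at 37 °C, 0% CO2, in the reporter wells.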

[8] = qHTS assay to identify small molecule agonists of the estrogen receptor beta (ER-beta) signaling pathway - cell viability counter screen (AID 1259380); also: nearly all actives have a fitted effect of over 30% in size
Procedure, shortened: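 ER-beta-UAS-bla HEK293T cells in medium with 2% charcoal-stripped FBS, pre-incubated 6 hr, then treated 16 hr at 37C. Cytotoxicity read in the same wells by CellTiter-Glo luminescence after 30 min at room temperature.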

[9] = qHTS assay to identify small molecule antagonists of the estrogen receptor beta (ER-beta) signaling pathway - cell viability counter screen (AID 1259382); also: series mostly up to about 92 µM; nearly all actives have a fitted effect of over 55% in size
Procedure, shortened: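 ER-beta-UAS-bla HEK293T cells in 2% charcoal-stripped FBS medium, treated with compound plus 1 nM 17-beta-estradiol for 16 h at 37C. Viability read by CellTiter-Glo luminescence after 30 min at room temperature in the same wells.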

[10] = qHTS assay to identify small molecule agonists or antagonists of the thyroid stimulating hormone receptor (TSHR) signaling pathway - wild type cell line counter screen (AID 1259384; calls by dose curve)
Procedure, shortened: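 Wild-type HEK293 cells were plated 18 h at 37 C/5% CO2, pin-dosed with compound plus Ro20-1724 medium, held 30 min at room temperature, then given cAMP-d2 and anti-cAMP-cryptate; fluorescence was read after 1 h. Fifteen concentrations, triplicate.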

[11] = target: Thyrotropin receptor (Homo sapiens) (UniProt P16473); assay: qHTS assay to identify small molecule antagonists of the thyroid stimulating hormone receptor (TSHR) signaling pathway (AID 1259385; calls by dose curve; also: nearly all actives have a fitted effect of over 20% in size)
Thyrotropin receptor (Homo sapiens), sequence (P16473 whole entry, looked up): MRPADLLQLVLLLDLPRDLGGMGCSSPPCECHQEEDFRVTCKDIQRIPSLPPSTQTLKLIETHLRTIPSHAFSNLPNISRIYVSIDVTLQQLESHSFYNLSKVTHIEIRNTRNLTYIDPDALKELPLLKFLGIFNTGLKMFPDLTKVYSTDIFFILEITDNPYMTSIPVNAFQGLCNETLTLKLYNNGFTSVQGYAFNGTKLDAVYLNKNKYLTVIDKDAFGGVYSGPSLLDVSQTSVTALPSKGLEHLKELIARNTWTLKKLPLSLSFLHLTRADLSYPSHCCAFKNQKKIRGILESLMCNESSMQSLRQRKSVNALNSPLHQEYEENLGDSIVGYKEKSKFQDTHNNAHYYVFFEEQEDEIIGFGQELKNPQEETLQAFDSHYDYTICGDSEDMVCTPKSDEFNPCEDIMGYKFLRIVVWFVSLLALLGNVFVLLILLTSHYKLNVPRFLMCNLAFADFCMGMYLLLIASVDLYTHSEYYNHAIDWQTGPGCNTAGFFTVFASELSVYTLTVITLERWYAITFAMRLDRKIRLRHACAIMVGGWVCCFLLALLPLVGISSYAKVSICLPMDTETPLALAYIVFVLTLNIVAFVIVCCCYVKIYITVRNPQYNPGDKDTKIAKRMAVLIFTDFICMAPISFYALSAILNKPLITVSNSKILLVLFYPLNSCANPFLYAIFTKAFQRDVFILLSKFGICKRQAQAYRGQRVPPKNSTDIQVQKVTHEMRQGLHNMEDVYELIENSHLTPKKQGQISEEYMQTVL
Procedure, shortened: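 TSHR-HEK293 cells were plated and held 18 h at 37C/5% CO2, then given compound plus Ro20-1724 and stimulated with TSH at 1.5 ng/mL final. After 30 min at room temperature, cAMP was detected with cAMP-d2/anti-cAMP-cryptate (1 h) by fluorescence.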

[12] = qHTS assay to identify small molecule agonists of the estrogen receptor alpha (ER-alpha) signaling pathway in the presence of an antagonist - cell viability counter screen (AID 1259386);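 also: series mostly up to about 92 µM; cells exposed to compounds for 22 h at 37 °C before the viability read; nearly all actives have a fitted effect of over 30% in size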
Procedure, shortened: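 Cell viability in VM7Luc4E2 cells (endogenous full-length ER-alpha) measured by CellTiter-Fluor fluorescence in the same wells as the luciferase screen. Cells pre-cultured 5 days in charcoal-stripped serum, then treated 22 h with compounds at 15 concentrations plus 10.0nM ICI-182,780.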

[13] = qHTS assay to identify small molecule antagonists of the sonic hedgehog signaling (Shh) pathway (AID 1259369; calls by dose curve; also: nearly all actives have a fitted effect of over 45% in size)
Procedure, shortened: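 NIH/3T3-derived Gli1-Luc reporter cells plated 4 h, dosed with compound, then stimulated with conditioned medium for 24 h at 37 C. Firefly luciferase luminescence read after 30 min with detection reagent at room temperature.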

[14] = target: Estrogen receptor beta (Homo sapiens) (UniProt Q92731); assay: qHTS assay to identify small molecule antagonists of the estrogen receptor beta (ER-beta) signaling pathway (AID 1259378; active = well fitted inhibition curve with a large enough effect in the signal ratio in the repeat runs, not every such curve was filed as active; the % refers to the signal ratio)
Estrogen receptor beta (Homo sapiens), sequence (Q92731 whole entry, looked up, the tested form may be a part): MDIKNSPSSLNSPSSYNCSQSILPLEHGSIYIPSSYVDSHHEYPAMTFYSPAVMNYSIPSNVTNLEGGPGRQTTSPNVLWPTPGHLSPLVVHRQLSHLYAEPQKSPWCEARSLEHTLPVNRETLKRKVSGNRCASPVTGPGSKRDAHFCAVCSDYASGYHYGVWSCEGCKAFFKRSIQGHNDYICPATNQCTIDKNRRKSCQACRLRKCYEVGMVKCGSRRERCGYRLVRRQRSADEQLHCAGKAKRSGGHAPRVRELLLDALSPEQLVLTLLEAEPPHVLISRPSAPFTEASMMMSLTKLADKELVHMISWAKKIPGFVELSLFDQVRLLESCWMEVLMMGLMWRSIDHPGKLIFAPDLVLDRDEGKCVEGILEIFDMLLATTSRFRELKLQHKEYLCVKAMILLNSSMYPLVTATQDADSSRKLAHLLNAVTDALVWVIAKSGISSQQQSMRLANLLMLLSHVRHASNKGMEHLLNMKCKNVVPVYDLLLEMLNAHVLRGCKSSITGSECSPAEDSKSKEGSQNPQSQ
Procedure, shortened: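 ER-beta-UAS-bla HEK293T (GripTite) cells in 2% charcoal-stripped FBS medium were preincubated 6 hr at 37C, dosed with compound, then stimulated with 1 nM E2 (final) for 16 hr; beta-lactamase reporter read by B/G FRET fluorescence after 2 hr substrate loading.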

[15] = qHTS assay to identify small molecule agonists of the sonic hedgehog signaling (Shh) pathway (AID 1259368; calls by dose curve;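 also: NIH/3T3-derived 3T3Gli1-Luc cells carrying a stable Gli1-driven firefly luciferase reporter; series mostly up to about 92 µM; nearly all actives have a fitted effect of over 15% in size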)
Procedure, shortened: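 NIH/3T3-derived 3T3Gli1-Luc cells with stably integrated Gli1-driven firefly luciferase, 2,000 cells/well, compounds added after 4 hr. Incubated 24 hr at 37C, 5% CO2; luminescence read after 30 min with luciferase reagent at room temperature.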

[16] = target: Estrogen receptor beta (Homo sapiens) (UniProt Q92731); assay: qHTS assay to identify small molecule agonists of the estrogen receptor beta (ER-beta) signaling pathway (AID 1259377; active = well fitted activation curve with a large enough effect in the signal ratio in the repeat runs, not every such curve was filed as active; the % refers to the signal ratio)
Procedure, shortened: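 Agonist mode cell assay in GripTite HEK293T cells expressing an ER-beta fusion that drives beta-lactamase from an Upstream Activator Sequence; 16 hr compound exposure at 37C, then 2 h LiveBLAzer B/G FRET substrate at room temperature, fluorescence read-out.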

[17] = target: Androgen receptor (Homo sapiens) (UniProt P10275); assay: qHTS assay to identify small molecule antagonists of the androgen receptor (AR) signaling pathway using the MDA cell line in the presence of 0.5 nM R1881 (AID 1259243); also: nearly all actives have a fitted effect of over 50% in size
Androgen receptor (Homo sapiens), sequence (P10275 whole entry, looked up): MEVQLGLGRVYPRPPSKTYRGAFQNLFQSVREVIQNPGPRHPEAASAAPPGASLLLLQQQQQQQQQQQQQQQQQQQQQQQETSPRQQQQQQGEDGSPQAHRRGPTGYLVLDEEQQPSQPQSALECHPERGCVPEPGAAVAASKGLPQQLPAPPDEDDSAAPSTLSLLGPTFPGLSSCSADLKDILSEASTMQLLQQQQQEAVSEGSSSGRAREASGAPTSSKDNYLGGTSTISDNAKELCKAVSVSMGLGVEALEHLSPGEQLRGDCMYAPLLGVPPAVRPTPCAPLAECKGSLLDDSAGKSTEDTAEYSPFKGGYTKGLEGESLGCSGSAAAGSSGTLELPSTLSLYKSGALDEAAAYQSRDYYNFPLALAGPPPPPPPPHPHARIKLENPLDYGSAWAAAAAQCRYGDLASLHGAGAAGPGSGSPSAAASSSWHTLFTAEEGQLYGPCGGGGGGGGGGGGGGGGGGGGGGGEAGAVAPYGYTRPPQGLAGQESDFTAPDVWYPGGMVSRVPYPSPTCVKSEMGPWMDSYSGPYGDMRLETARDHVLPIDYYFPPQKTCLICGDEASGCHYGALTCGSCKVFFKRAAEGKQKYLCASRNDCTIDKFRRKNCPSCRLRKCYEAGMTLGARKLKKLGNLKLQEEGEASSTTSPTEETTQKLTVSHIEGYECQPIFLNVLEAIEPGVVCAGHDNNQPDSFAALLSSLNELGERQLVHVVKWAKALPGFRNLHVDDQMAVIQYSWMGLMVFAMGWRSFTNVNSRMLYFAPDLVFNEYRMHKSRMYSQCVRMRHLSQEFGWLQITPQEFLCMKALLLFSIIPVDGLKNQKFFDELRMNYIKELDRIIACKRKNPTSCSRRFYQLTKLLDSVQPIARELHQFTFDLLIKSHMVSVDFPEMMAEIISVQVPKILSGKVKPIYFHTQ
Procedure, shortened: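 MDA-kb2 cells (MMTV-luciferase, responsive to AR and GR) at 3,000/well, rested 5 h at 37C, 0% CO2, then given compounds plus 0.5 nM R1881 (final) for 16 hr. Luciferase read with ONE-Glo after 30 min at room temperature.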

[18] = target: Estrogen receptor (Homo sapiens) (UniProt P03372); assay: qHTS assay to identify small molecule antagonists of the estrogen receptor alpha (ER-alpha) signaling pathway using the BG1 cell line in the presence of 0.1 nM 17-beta-estradiol (AID 1259244); also: nearly all actives have a fitted effect of over 50% in size
Estrogen receptor (Homo sapiens), sequence (P03372 whole entry, looked up): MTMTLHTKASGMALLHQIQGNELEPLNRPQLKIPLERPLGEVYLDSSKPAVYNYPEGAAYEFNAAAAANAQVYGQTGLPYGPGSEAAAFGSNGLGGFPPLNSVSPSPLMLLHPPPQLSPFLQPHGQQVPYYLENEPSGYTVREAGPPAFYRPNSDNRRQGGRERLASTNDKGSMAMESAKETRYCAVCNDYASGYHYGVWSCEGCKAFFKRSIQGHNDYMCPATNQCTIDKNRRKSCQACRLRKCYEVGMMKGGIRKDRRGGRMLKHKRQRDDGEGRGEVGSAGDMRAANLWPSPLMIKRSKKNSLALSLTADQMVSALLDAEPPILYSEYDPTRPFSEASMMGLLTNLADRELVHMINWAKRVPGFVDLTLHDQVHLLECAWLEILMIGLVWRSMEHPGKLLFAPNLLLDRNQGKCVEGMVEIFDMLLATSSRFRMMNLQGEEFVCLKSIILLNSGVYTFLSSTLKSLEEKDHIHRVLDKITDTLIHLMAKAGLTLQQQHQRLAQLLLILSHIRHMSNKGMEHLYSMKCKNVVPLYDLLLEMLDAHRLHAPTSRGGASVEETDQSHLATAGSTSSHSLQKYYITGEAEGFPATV
Procedure, shortened: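 VM7Luc4E2 cells (endogenous full-length ER-alpha, 4×ERE-luciferase), kept 5 days in phenol red-free, charcoal-stripped FBS medium; 4,000 cells/well. Compounds added with 0.1 nM (final) 17beta-estradiol, 22 hr at 37C; luminescence read with ONE-Glo after 30 min.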

[19] = target: Estrogen receptor (Homo sapiens) (UniProt P03372); assay: qHTS assay to identify small molecule agonists of the estrogen receptor alpha (ER-alpha) signaling pathway in the presence of an antagonist (AID 1259383; calls by dose curve; also: top concentration of the series differs between compounds; nearly all actives have a fitted effect of over 15% in size)
Procedure, shortened: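 VM7Luc4E2 cells express endogenous full-length ER-alpha with an ERE-luciferase reporter and were hormone-deprived for 5 days. Compounds at 15 concentrations were added with 10.0nM ICI-182,780 for 22hr at 37C. Luminescence was read with ONE-Glo.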

[20] = qHTS assay to identify small molecule phospholipidosis (PLD) inducers (AID 1259344; active = well fitted curve in the direction sought with a large enough effect; an effect the other way counts as inactive or inconclusive)
Procedure, shortened: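 HepG2 cells on collagen I, attached 4 h at 37 C, were co-treated with compound and LipidTOX Red dye for 24 h at 37 C, then fixed with paraformaldehyde plus Hoechst 33342 and imaged by high-content microscopy for phospholipid accumulation.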

Measured: Potency

OC[C@]1(O)OC[C@@H](O)[C@H](O)[C@@H]1O
inactive: [1] | [2] | [3] | [4] | [5] | [6] | [7] | [8] | [9] | [10] | [11] | [12]

NC(=O)c1ccc([N+](=O)[O-])cc1
inactive: [1] | [2] | [3] | [4] | [5] | [6] | [13] | [7] | [8] | [9] | [10] | [11] | [12]

COC(=O)CCSCCC(=O)OC
inactive: [1] | [2] | [3] | [4] | [5] | [6] | [14] | [7] | [8] | [9] | [10] | [11] | [12]

NS(=O)(=O)c1ccccc1Cl
inactive: [1] | [2] | [3] | [4] | [5] | [6] | [15] | [13] | [7] | [8] | [9] | [10] | [11] | [12]

O=C(O)CNC(=O)c1ccc([N+](=O)[O-])cc1
inactive: [1] | [2] | [3] | [4] | [5] | [6] | [15] | [13] | [16] | [14] | [7] | [8] | [9] | [12]

O=C1CCCC(=O)C1
inactive: [1] | [2] | [4] | [5] | [6] | [15] | [13] | [16] | [14] | [7] | [8] | [9] | [12]

C1OCOCO1
inactive: [1] | [2] | [4] | [5] | [6] | [15] | [7] | [8] | [9] | [11] | [12]

COC(C)(C)CCCC(C)CC=O (stereo not given)
inactive: [1] | [2] | [4] | [5] | [6] | [16] | [14] | [7] | [8] | [9] | [10] | [11] | [12]

C=C(C)CS(=O)(=O)O
inactive: [1] | [17] | [18] | [4] | [5] | [6] | [15] | [7] | [8] | [9] | [11] | [12]

CC(C)=CCCC(C)CC(=O)O (stereo not given)
inactive: [1] | [2] | [3] | [4] | [5] | [6] | [15] | [13] | [16] | [14] | [7] | [8] | [9] | [11] | [12]

CO/N=C(/C(=O)N[C@@H]1C(=O)N2C(C(=O)OCOC(=O)C(C)(C)C)=C(C)CS[C@H]12)c1csc(N)n1
inactive: [1] | [2] | [4] | [5] | [6] | [15] | [13] | [16] | [14] | [7] | [8] | [9] | [10] | [11] | [12]

CCc1ccc(O)c(OC)c1
inactive: [1] | [2] | [3] | [4] | [5] | [6] | [15] | [13] | [14] | [7] | [8] | [9] | [11] | [12]

COC(=O)c1cc(C(=O)OC)cc(S(=O)(=O)O)c1
inactive: [1] | [2] | [4] | [5] | [6] | [15] | [13] | [16] | [14] | [7] | [8] | [9] | [11] | [12]

CC(C)(O)C(=O)c1ccccc1
inactive: [1] | [17] | [18] | [3] | [4] | [5] | [6] | [15] | [13] | [16] | [14] | [7] | [8] | [9] | [19] | [11] | [12]

C=C(C)C(=O)OCCCCCCCC(C)C
inactive: [1] | [17] | [18] | [3] | [4] | [15] | [16] | [14] | [7] | [8] | [9] | [19] | [10] | [11] | [12]

CO[C@]12C[C@@H](COC(=O)c3cncc(Br)c3)CN(C)[C@@H]1Cc1cn(C)c3cccc2c13
inactive: [1] | [2] | [3] | [4] | [5] | [6] | [15] | [13] | [8] | [9] | [10] | [11] | [12]

Cc1cc2c(cc1S(N)(=O)=O)S(=O)(=O)CCC2
inactive: [1] | [18] | [20] | [3] | [4] | [5] | [6] | [15] | [13] | [16] | [14] | [7] | [8] | [9] | [10] | [11] | [12]

O=C(CCCN1CCN(c2ccccn2)CC1)c1ccc(F)cc1
inactive: [1] | [2] | [4] | [5] | [6] | [15] | [13] | [16] | [14] | [7] | [9] | [10] | [12]

CCOC(=O)CC(C)=O
inactive: [1] | [4] | [5] | [6] | [15] | [13] | [7] | [8] | [9] | [10] | [11] | [12]
